G9a inh: qHTS Assay for Inhibitors of Histone Lysine Methyltransferase G9a. G9a H3K9 monomethylation, AlphaScreen, 2 h. Histone-lysine N-methyltransferase EHMT2 (Homo sapiens), Q96KQ7. AID 504332, 2011. Potency, µM (top dose mostly 102 µM), inactives show at the highest dose activity, negative = inhibition, usual class: inhibitors. 350,000 compounds, 8.8% hits; further: on the % scale 0 is the no-effect control and ±100 the full control effect; nearly all actives have a fitted effect of over 75% in size
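Signal arises when biotinylated H3K9 peptide, once monomethylated, bridges streptavidin donor and antibody-captured acceptor beads. Enzyme at 20 nM was preincubated 15 min with test compounds; peptide 500 nM and SAM 20 uM then reacted for 2 h.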
Sfp PPTase inh: qHTS Assay for Inhibitors of Bacillus subtilis Sfp phosphopantetheinyl transferase (PPTase) | Potency, µM, inactives show largest response in the series, negative = inhibition, most hits filed as inhibitors | Biochemical Sfp PPTase activity, qHTS | AID 1490, 2009 | 310,000 compounds, 3.5% hits;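 further: the enzyme is Sfp with the accession as filed and its product quenches rhodamine fluorescence; 0% = enzyme reaction without inhibitor and -100% = no enzyme wells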
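Step 1, compound plus 15 nM Sfp-PPTase, 15 min, room temperature. Step 2, add rhodamine-CoA (5 uM) and BHQ-2-YbbR (12.5 uM). Step 3, read 525/598 nm fluorescence at 0 and 30 min.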
ALOX12 inh: Primary qHTS assay for inhibitors of human arachidonate 12S-lipoxygenase (ALOX12): Round 2; purified 12hLO, xylenol orange hydroperoxide absorbance; Potency, µM (top dose mostly 108 µM), for the others: top-dose activity change, negative = inhibition, actives largely listed as inhibitors; 580,000 compounds, 1.1% hits; AID 1671190, 2021; Polyunsaturated fatty acid lipoxygenase ALOX12 (Homo sapiens), P18054; further: on the % scale 0 is the no-effect control and ±100 the full control effect
Target sequence (P18054 whole entry, looked up): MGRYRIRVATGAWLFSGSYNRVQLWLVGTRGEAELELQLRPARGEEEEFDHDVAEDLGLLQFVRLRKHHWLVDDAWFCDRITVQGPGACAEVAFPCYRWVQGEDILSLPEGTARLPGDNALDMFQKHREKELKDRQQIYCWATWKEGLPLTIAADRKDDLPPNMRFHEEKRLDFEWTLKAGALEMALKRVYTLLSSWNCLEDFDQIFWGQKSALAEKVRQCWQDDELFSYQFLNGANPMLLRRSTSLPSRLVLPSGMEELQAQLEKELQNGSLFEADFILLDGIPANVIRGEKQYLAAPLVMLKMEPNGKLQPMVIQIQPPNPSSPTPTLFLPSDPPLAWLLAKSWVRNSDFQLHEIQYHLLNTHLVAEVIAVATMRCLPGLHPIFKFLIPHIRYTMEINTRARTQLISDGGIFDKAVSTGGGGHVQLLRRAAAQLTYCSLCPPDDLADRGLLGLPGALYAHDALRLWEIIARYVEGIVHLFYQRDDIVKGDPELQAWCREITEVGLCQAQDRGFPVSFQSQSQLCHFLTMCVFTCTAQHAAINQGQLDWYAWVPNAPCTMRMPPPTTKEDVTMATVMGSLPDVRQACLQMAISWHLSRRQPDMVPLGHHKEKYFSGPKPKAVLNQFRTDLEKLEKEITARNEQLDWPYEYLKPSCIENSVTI
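Hydroperoxide product was detected by ferrous iron/xylenol orange as the 573 to 405 nm absorbance ratio. Arachidonic acid at 40 uM (final) was turned over for 30 min at room temperature by 150 nM human 12hLO, pH 7.0 Hepes buffer, after 15 min compound preincubation.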
VDR inhibitor: Inhibitors of the vitamin D receptor (VDR): qHTS; AID 504847, 2011; Potency, µM, for inactives: max response, negative = inhibition, hits mostly inhibitors; VDR-SRC2-3 peptide fluorescence polarization, 2 h; 400,000 compounds, 0.93% hits; Vitamin D3 receptor (Homo sapiens), P11473; further: on the % scale 0 is the no-effect control and ±100 the full control effect
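Two reagent solutions held at 4 deg C in the dark were dispensed, compounds pinned at 23 nl, and the mixture incubated 2 h at room temperature. Read-out: fluorescence polarization of VDR–SRC2-3 peptide binding.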
GRP78 ERSR act: qHTS for Inducers of the Endoplasmic Reticulum Stress Response (ERSR) in Human Glioma: qHTS; 420,000 compounds, 0.02% hits; U87-MG GRP78 promoter luciferase reporter, 16 h; AID 602332, 2012; Potency, µM, without a hit: top-dose activation, usual class: activators; further: series mostly up to about 76 µM; % of control where 0% means no effect; nearly all actives have a fitted effect of over 35% in size
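Stably transfected U87-MG human glioma cells carrying a GRP78-based luminescent sensor were seeded at 1000 cells/well, pin-dosed with compounds and incubated 16 h. Luciferase reagent was then added, and end-point luminescence was read after 10 min at room temperature.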
Numbers without * were called inactive; i = inactive; ? = inconclusive; / = no result shown; ! = not active in a repeat; [ ] = dose if it differs, or a comment. This is one part of a sample in which hits are shown more often than they occur. The call rests on the fitted dose curve; in most records, active means well fitted curve in the direction sought with a large enough effect; inconclusive means small, poorly fitted or top-dose-only effect, or another doubt; inactive means no such curve, though single readings can be large; an effect the other way counts as inactive or inconclusive. Potency means the concentration at half of the fitted maximal effect.

SMILES	G9a inh	Sfp PPTase inh	ALOX12 inh	VDR inhibitor	GRP78 ERSR act
COc1ccc(CCn2c(O)c(C=NCCCO)c(=O)[nH]c2=O)cc1OC	6%[59 µM]	10%	204%	11%	-8%
Nc1ncnc2c1ncn2[C@@H]1O[C@H](COP(=O)(O)OP(=O)(O)OP(=O)(O)O)[C@@H](O)[C@H]1O	35%[59 µM]	5%	-22%	-6%	2%
Nc1c(C(=O)Nc2cccc(Br)c2)sc2nc3c(cc12)N1CCC3CC1	13µM*	/	?	-4%	5%
COC[C@H]1CCCN1C[C@H]1CN2CC[C@H]1C[C@@H]2CN	/	/	98%[176 µM]	/	/
O=C(CNC12CC3CC(CC(C3)C1)C2)c1ccc(Cl)cc1	/	/	0%	/	/
COc1cc2c(cc1CCc1ccccc1)N(C(=O)c1ccn(C)n1)CC21CCN(C(C)=O)CC1	/	/	-9%	/	/
CCCCn1c(C)c(C(=O)OCC)c2cc(O)ccc21	/	/	-1%	/	/
Cn1cc(C(=O)OCC(=O)NC2CC2)c2ccccc21	/	/	17%	/	/
C[N+](C)(C)CCOC(=O)CBr	25µM*!	-25%	?	5%	-4%
CCCc1cc(C(=O)N2C[C@@H](c3ccc(F)cc3)[C@@H]3[C@H]2C2CCN3CC2)n[nH]1	/	/	38%	/	/
CCOc1ccc(CC2C(=O)NC(=O)N(c3ccc(CC)cc3)C2=O)cc1 (stereo not drawn)	?	56µM*	8%	?	-7%
c1ccc2c(CN3CCN(C4CCCCC4)CC3)c[nH]c2c1	50µM*	-26%	182%	4%	-3%
CC(=O)OC1CC[C@@]2(C)C3CC[C@]4(C)C(=O)CCC4C3CC[C@H]2C1 (stereo partly drawn)	-33%[2.33 µM]	-30%	/	-9%	-6%
COc1ccc(NS(=O)(=O)c2ccc(OCC(=O)N3CCN(C)CC3)cc2)cc1Cl	79µM*	15%	1%	-1%	-7%
COc1cccc(N2CC3CCC(C2)N3CC(F)(F)F)n1	/	/	0%[6.33 µM]	/	/
COc1ccc(C(=O)N/N=C/C23CC[C@@H](O)CC2(O)CC[C@@H]2[C@@H]3CCC3(C)C(C4=CC(=O)OC4)CCC23O)cc1 (stereo partly drawn)	50µM*	0%	5%	12%	-8%
c1ccc(-c2ccc(-c3n(-c4ccccn4)c4ccccc4[n+]3-c3ccccn3)cc2)cc1	35µM*	2%	?	-13%	-7%
CN1CCN(C(=S)c2ccc([N+](=O)[O-])cc2)CC1	10µM*	13µM*	?	?	-7%
O=C(COc1ccc(Cl)cc1)N1CCN(C2CCCC2)CC1	8.9µM*	-6%	?	12%	1%
Cc1ccnc(-n2c(C)cc(C=C3C(=O)N(C)C(=S)N(C)C3=O)c2C)c1	32µM*	50µM*	?	?	-1%
COc1ccc2c(c1)c(C(C)=O)c(C)n2Cc1ccccc1	/	/	-18%	/	/
CC(C)(C)c1ccc(-c2cn(C[C@H]3CC4CCN3C[C@@H]4C(=O)NC3CCCCC3)nn2)cc1 (stereo partly drawn)	/	/	82%	/	/
O=C1NC(=S)NC(=O)C1C/C=C/c1ccccc1	7.9µM*	45µM*	4µM*	79µM*	1%
O=C1NC(=O)N(Cc2ccccc2)C(=O)/C1=C/c1cnn(-c2ccccc2)c1	5.6µM*	-20%	/	/	/
CC1CCN(c2nc(NCc3ccco3)nc(N)c2[N+](=O)[O-])CC1	50µM*	-8%	-1%	6%	0%
SMILES	G9a inh	Sfp PPTase inh	ALOX12 inh	VDR inhibitor	GRP78 ERSR act
CCOc1ccccc1NC(=O)c1cn(C)c2ccccc12	/	/	2%	/	/
O=C1/C(=C\c2cc3c(cc2Br)OCO3)N2CCC1CC2	45µM*	?	/	-3%	-5%
C=CCN1CC[C@]23c4c5ccc(O)c4OC2[C@H](O)CC[C@@]3(O)[C@H]1C5 (stereo partly drawn)	/	/	-6%	-5%	-4%
O=C1NC(=O)N(c2ccccc2)C(=O)/C1=C\c1ccc2c3c(cccc13)CC2	7.1µM*	40µM*	/	/	/
OCCNc1cc(N2CC[C@@]3(O)CCNC[C@H]3C2)ncn1	/	/	25%	/	/
O=C(NCc1ccc(F)cc1)[C@H]1CN2CCC1C[C@@H]2Cn1cc(CO)nn1 (stereo partly drawn)	/	/	-15%[176 µM]	/	/
N#C/C(=C\c1ccc(O)c(O)c1)C(N)=S	/	0.18µM*	?	/	-5%

From PubChem BioAssay
